Results on three molecules are retold here after PubChem BioAssay (NCATS).

The target in test [1] is Lysosomal acid glucosylceramidase (Homo sapiens) (UniProt P04062). The test can be described thus: Glucocerebrosidase-p2 (AID 348; in the data active = potency below about 10 µM; also: potency is read from the fitted curve at half-maximal effect). The following applies: purified GBA, blue fluorogenic substrate, 40 min. The gist of the method:
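Compounds titrated from 0.6 nM upwards against 0.2 nM enzyme in pH 5.9 citric acid/KH2PO4, taurocholate, tween-20; blue fluorogenic substrate 80 uM, 40 min room temperature, stopped and read Ex 365/Em 440 for AC50.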

Test [2] in a line: AP1 Signaling Pathway (AID 357; active = well fitted curve in either direction with a large enough effect, not every such curve was filed as active;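 also: ME-180 reporter cells stimulated with EGF at its EC50 level; % is scaled to controls: 0 for no effect and ±100 for the full control effect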). Conditions: ME-180 AP-1-bla reporter, EGF-induced, beta-lactamase ratio, 5 h; at 7.69 µM (top of the series) unless noted. The gist of the method: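 Titration-series screen for positive or negative modulators of EC50 EGF-induced signaling in ME-180 cells carrying an AP-1-driven beta-lactamase reporter. After 5 hours at 37 degrees Celsius, CCF4 460nm/530nm emission ratio gave %Activity; AC50 values derived.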

The target of test [3] is Cytochrome P450 1A2 (Homo sapiens) (UniProt P05177). The test can be described thus: p450-cyp1a2 (AID 410; calls by dose curve; also: potency is read from the fitted curve at half-maximal effect). Put shortly: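 Inhibition was calculated relative to 57 uM furafylline (full inhibition). The reaction used human CYP1A2 at 20nM with Luciferin-ME at its Km, 100uM, driven by an NADPH-regenerating system for 60 min at room temperature.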
Cytochrome P450 1A2 (Homo sapiens), sequence (P05177 whole entry, looked up): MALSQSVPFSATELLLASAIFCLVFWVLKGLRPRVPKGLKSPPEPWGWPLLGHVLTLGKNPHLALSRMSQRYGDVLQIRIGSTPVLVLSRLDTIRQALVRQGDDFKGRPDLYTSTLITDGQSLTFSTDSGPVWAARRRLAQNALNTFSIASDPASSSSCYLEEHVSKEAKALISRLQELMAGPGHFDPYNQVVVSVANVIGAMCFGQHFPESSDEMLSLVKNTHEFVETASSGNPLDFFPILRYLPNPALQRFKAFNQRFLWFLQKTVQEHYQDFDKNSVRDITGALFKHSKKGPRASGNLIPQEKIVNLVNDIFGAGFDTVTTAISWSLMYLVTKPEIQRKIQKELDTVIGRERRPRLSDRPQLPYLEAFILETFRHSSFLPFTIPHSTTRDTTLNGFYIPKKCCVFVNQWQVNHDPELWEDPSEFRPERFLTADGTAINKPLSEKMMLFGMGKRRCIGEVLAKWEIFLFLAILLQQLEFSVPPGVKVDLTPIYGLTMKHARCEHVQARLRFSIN
The nature of test [4]: NFAT Signaling Pathway (AID 444; active = well fitted curve in either direction with a large enough effect, not every such curve was filed as active;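 also: carbachol stimulus at about its EC50 of 1 µM final; % is scaled to controls: 0 for no effect and ±100 for the full control effect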). The following applies: Jurkat NFAT-bla M1, carbachol, beta-lactamase ratio, 5 h; at 7.69 µM (top of the series) unless noted. The gist of the method:
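Read-out: CCF4 FRET ratio (460 nm/530 nm) after 1 h RT dye loading, used for %activity and AC50 from titration series. Cells: Jurkat NFAT-β-lactamase/M1 line, treated with compound plus 1 uM carbachol for 5 h, 37 °C.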

Test [5] is described as follows: Stat Signaling Pathway (AID 446; active = well fitted curve in either direction with a large enough effect, not every such curve was filed as active;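 also: ME-180 cervical cancer cells given 40 pM IL-6 alongside compound; SIE-controlled beta-lactamase reporter measured as 460/530 nm FRET emission ratio; % is scaled to controls: 0 for no effect and ±100 for the full control effect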). Conditions: ME-180 SIE beta-lactamase reporter, IL-6 stimulated, 5 h; at 7.69 µM (top of the series) unless noted. Put shortly: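 Screening format detects activators and inhibitors alike: ME-180 SIE-bla cells stimulated at 40 pM IL-6 for 5 hrs with compound, then dual-emission beta-lactamase read at 405 nm excitation.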
Test [6] concerns the target Glucocorticoid receptor (Homo sapiens) (UniProt P04150). The test can be described thus: GR-GFP Redistribution (AID 450;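 active = compounds whose dose series gives a full or clear partial fitted curve of increased nuclear translocation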; also: potency is read from the fitted curve at half-maximal effect). The following applies: U2OS GR-GFP nuclear translocation, laser cytometry, 2 h.
Test [7] has the same target. The test can be described thus: GR-EFC Redistribution (AID 451; calls by dose curve; also: potency is read from the fitted curve at half-maximal effect). The following applies: CHO-K1 GR-EFC translocation, beta-gal luminescence, 2 h. Put shortly: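 Translocation of GR-ED fusion to nuclear EA restores b-gal, read by luminescence after 1 h room-temperature detection. Engineered CHO-K1 biosensor cells, 1,000/well, exposed 2 h at 37 C to titrations up to 46 uM final.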

The target of test [8] is Mitogen-activated protein kinase 10 (Mus musculus) (UniProt Q61831). Nature of the test: JNK3 AlphaScreen Assay (AID 530; active = well fitted curve in either direction with a large enough effect, not every such curve was filed as active;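 also: kinase came from lysate of stimulated human HepG2 cells; signal reports phosphorylation of biotinylated GST-cJun 1-79 at Ser73 with 10 µM ATP; % is scaled to controls: 0 for no effect and ±100 for the full control effect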). Put shortly: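 Room-temperature AlphaScreen kinase assay; pre-activated HepG2 lysate as JNK3 source, biotin-GST-cJun(1-79) substrate, 10 uM ATP, compound 15 min preincubation.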
Test [9] deals with Cytochrome P450 3A4 (Homo sapiens) (UniProt P08684). Nature of the test: qHTS Assay for Activators of Cytochrome P450 3A4 (AID 885). Also: nearly all actives have a fitted effect of over 65% in size. Put shortly: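 Steps: enzyme/substrate mix dispensed; compound added, 10 min RT; NADPH regeneration solution added, 60 min RT; luciferin detection buffer stops reaction; 20 min later luminescence measured.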
Cytochrome P450 3A4 (Homo sapiens), sequence (P08684 whole entry, looked up): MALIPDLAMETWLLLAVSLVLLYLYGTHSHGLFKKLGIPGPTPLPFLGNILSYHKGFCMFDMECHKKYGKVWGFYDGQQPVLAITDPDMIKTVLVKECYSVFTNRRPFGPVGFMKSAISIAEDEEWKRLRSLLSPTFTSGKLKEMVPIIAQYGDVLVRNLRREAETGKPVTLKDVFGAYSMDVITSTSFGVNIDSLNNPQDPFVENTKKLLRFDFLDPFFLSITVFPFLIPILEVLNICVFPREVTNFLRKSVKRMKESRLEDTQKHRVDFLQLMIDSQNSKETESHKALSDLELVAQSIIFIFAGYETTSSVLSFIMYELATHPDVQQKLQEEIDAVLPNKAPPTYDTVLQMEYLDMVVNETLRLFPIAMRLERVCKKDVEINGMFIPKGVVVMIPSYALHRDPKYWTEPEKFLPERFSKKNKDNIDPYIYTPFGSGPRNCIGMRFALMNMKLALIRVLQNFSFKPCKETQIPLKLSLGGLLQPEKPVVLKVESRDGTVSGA
Test [10] in a line: Counterscreen qHTS for small molecule stabilizers of the endoplasmic reticulum resident proteome: GLuc-NoTag assay (AID 1508627).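 Also: SH-SY5Y cells given compound then 100 nM thapsigargin to empty ER calcium; 0% = thapsigargin alone and -100% = DMSO vehicle control.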 The gist of the method:
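Luminescence of Gaussia luciferase secreted into the medium (coelenterazine, 0.07x final, unlysed cells) was the read-out. Human SH-SY5Y neuroblastoma cells constitutively secreting untagged GLuc received compound for 19 h, then 100 nM thapsigargin for 4 h.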

In test [11] the target is 3',5'-cyclic-AMP phosphodiesterase 4B (Homo sapiens) (UniProt Q07343). Nature of the test: qHTS Assay for Inhibitors of PDE-IV (AID 607; active = well fitted activation curve with a large enough effect in the main read-out, with a control signal flat, not every such curve was filed as active; also: % of control where 0% means no effect). The gist of the method:
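The readout is membrane depolarisation from a cAMP-sensing CNG channel, detected with a potential dye at ex 535/em 590. Cells were HEK293-derived (endogenous PDE-IV) at 1000 cells/well, titrated up to 22.9 uM final.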

The target in test [12] is Cytochrome P450 2C9 (Homo sapiens) (UniProt P11712). Nature of the test: qHTS Assay for Inhibitors and Substrates of Cytochrome P450 2C9 (AID 883). Also: potency is read from the fitted curve at half-maximal effect; nearly all actives have a fitted effect of over 60% in size. Put shortly: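 Inhibition of CYP2C9 is scored as loss of luminescence, with 57uM sulphaphenazole defining 100% inhibition. Substrate Luciferin-H is used at 100uM, equal to its KM; enzyme at 10nM in 25mM KPO4, 60 min at 37C with NADPH regeneration.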
Cytochrome P450 2C9 (Homo sapiens), sequence (P11712 whole entry, looked up): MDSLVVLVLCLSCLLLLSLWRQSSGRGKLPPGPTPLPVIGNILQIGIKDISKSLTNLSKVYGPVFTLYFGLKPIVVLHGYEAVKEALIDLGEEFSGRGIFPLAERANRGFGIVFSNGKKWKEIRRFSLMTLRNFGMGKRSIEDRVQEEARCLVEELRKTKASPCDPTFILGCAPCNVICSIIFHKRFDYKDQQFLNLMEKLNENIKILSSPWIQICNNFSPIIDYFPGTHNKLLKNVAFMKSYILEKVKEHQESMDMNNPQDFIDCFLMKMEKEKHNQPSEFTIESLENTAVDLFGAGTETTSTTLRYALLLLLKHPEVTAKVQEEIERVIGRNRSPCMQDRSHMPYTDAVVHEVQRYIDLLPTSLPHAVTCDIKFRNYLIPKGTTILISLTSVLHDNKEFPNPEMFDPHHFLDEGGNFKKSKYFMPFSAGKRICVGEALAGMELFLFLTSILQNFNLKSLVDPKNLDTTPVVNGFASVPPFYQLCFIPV

In test [13] the target is Cytochrome P450 3A4 (Homo sapiens) (UniProt P08684). The test can be described thus: qHTS Assay for Inhibitors and Substrates of Cytochrome P450 3A4 (AID 884). Also: potency is read from the fitted curve at half-maximal effect; nearly all actives have a fitted effect of over 50% in size. The gist of the method:
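20 nM human CYP3A4 with 25 uM Luciferin-PPXE (at KM) in 200 mM KPO4, preincubated 10 min with compound; NADPH regeneration started a 60 min RT reaction. Luciferin detected by luminescence, normalized to 57 uM ketoconazole as full inhibition.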

Test [14] can be described thus: qHTS Assay for Lipid Storage Modulators (AID 1519; calls by dose curve). The following applies: Drosophila S3 cells, BODIPY lipid droplet/cell ratio, laser cytometry, cells loaded with oleic acid. The gist of the method: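 Cells seeded at 5,000 per well were treated with compounds over a concentration series and loaded with oleic acid (400 uM, as added). Lipid droplet fluorescence (488 nm excitation, 500-530 nm channel) was read by laser-scanning cytometry and normalized to 20 uM Triacsin C.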

The target of test [15] is Dual specificity protein kinase CLK4 (Homo sapiens) (UniProt Q9HAZ1). Nature of the test: qHTS Assay for Inhibitors of CDC-like Kinase 4 (ADP-FP Assay) (AID 1795). Also: % is scaled to controls: 0 for no effect and ±100 for the full control effect; nearly all actives have a fitted effect of over 60% in size. The gist of the method:
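Recombinant human Clk4 (6.25 nM) phosphorylated RS repeat peptide (100 uM) with 1 uM ATP in Tris pH 7.5/MgCl2/EGTA/DTT/Triton buffer for one hour. ADP was quantified by Transcreener competitive fluorescence polarization against an ADP calibration curve.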

For test [16], the target named is Ubiquitin carboxyl-terminal hydrolase 1 (Homo sapiens) (UniProt O94782). Nature of the test: Inhibitors of USP1/UAF1: Pilot qHTS (AID 504865).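 Also: rhodamine fluorescence freed from ubiquitin-rhodamine substrate followed over time; top concentration of the series differs between compounds; % is scaled to controls: 0 for no effect and ±100 for the full control effect; nearly all actives have a fitted effect of over 35% in size.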 Put shortly: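 USP1/UAF1 complex (1nM) preincubated with compound 15 min at room temperature, then Ub-Rho substrate (150nM final) added. Fluorescence read kinetically at 480/540 nm, 6 reads every 60 seconds. Buffer: 50mM HEPES pH 7.8, 0.5mM EDTA, 0.1 mg/ml BSA, 1mM TCEP, 0.01% Tween-20.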
Ubiquitin carboxyl-terminal hydrolase 1 (Homo sapiens), sequence (O94782 whole entry, looked up): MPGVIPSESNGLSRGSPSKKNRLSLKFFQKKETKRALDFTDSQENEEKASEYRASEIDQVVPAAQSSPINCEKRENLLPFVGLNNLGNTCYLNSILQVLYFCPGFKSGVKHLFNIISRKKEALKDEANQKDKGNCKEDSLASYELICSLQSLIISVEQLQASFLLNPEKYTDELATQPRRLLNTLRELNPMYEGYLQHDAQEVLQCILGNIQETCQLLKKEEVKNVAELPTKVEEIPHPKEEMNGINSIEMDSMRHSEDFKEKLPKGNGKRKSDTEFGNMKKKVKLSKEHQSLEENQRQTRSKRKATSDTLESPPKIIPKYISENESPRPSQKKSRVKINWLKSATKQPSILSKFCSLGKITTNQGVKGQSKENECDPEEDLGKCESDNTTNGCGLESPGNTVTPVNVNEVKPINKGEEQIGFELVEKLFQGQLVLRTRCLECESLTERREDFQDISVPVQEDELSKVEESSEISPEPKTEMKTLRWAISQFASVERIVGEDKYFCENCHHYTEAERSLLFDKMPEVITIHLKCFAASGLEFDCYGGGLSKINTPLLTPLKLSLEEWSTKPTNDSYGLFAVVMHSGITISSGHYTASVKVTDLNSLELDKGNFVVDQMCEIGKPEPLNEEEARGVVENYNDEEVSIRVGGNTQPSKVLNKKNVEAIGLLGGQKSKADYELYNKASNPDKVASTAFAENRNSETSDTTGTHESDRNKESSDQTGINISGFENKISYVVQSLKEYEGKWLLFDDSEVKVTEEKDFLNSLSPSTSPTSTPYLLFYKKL

Test [17] in a line: Confirmatory qHTS for small molecule stabilizers of the endoplasmic reticulum resident proteome: Secreted ER Calcium Modulated Protein (SERCaMP) assay (AID 1508628). Also: potency is read from the fitted curve at half-maximal effect; nearly all actives have a fitted effect of over 40% in size. Put shortly: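 We seeded SH-SY5Y-GLuc-SERCaMP cells, added compounds (three concentrations in the primary run, eleven up to 76.6 uM in confirmation), incubated 16 h, depleted ER calcium with thapsigargin, and read luciferase 4 h later.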

The structures appear in SMILES notation. Results filed as inconclusive are left out. Calls of active or inactive are those of the source. Unless noted, calls follow the shape of the dose curve; as a rule, active = well fitted curve in the direction sought with a large enough effect; inconclusive = small, poorly fitted or top-dose-only effect, or another doubt; inactive = no such curve, though single readings can be large; an effect the other way counts as inactive or inconclusive.

Glucocorticoid receptor (Homo sapiens), sequence (P04150 whole entry, looked up, the tested form may be a part): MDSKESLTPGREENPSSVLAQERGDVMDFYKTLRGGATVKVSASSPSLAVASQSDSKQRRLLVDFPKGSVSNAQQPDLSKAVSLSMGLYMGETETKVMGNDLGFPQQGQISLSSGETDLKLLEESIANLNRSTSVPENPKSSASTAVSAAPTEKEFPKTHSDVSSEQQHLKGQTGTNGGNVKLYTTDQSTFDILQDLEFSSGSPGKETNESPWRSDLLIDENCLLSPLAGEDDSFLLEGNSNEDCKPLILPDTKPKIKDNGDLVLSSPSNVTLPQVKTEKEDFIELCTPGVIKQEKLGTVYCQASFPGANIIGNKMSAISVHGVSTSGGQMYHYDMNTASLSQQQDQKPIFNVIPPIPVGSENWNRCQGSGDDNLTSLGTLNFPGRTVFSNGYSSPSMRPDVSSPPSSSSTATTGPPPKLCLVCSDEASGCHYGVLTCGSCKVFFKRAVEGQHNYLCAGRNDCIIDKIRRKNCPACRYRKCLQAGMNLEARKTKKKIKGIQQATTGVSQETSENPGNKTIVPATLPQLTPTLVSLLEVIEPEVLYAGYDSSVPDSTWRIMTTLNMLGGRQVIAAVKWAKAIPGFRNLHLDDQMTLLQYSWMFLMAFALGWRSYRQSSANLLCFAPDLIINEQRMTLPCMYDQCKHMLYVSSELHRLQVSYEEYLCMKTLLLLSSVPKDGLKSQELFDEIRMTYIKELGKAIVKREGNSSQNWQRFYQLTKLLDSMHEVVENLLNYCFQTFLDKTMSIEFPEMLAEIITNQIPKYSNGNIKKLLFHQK
Lysosomal acid glucosylceramidase (Homo sapiens), sequence (P04062 whole entry, looked up): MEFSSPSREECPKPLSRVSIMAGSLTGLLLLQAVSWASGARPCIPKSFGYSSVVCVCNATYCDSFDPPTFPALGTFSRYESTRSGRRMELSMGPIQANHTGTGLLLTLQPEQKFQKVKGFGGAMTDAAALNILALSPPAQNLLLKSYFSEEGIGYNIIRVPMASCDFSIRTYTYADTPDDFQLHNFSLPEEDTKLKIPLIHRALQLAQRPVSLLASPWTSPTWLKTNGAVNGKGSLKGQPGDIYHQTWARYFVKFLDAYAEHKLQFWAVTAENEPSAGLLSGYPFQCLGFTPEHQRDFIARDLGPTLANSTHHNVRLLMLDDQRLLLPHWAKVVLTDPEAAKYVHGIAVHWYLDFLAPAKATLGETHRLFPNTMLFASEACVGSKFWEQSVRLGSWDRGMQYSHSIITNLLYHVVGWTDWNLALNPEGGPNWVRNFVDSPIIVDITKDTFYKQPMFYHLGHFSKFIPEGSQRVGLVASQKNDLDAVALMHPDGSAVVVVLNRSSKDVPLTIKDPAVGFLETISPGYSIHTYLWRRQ
3',5'-cyclic-AMP phosphodiesterase 4B (Homo sapiens), sequence (Q07343 whole entry, looked up): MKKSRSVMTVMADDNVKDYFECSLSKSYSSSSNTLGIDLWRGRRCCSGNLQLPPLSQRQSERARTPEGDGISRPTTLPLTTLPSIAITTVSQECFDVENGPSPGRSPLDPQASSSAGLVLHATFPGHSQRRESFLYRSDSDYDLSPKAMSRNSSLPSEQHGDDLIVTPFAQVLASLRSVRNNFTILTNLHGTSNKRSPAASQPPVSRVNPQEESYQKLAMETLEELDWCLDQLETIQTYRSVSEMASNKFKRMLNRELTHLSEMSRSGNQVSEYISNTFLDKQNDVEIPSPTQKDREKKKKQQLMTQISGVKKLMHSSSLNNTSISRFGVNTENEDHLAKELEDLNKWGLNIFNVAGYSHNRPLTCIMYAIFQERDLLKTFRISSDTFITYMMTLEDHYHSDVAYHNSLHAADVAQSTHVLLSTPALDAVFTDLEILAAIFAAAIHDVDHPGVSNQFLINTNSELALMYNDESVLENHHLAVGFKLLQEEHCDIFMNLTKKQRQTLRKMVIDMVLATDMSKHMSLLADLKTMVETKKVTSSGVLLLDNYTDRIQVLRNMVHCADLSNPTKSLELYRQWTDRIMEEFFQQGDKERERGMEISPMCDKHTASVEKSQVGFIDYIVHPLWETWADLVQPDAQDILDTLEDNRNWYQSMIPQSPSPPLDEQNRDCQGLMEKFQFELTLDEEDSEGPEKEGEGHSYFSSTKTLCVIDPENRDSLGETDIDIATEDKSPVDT
Dual specificity protein kinase CLK4 (Homo sapiens), sequence (Q9HAZ1 whole entry, looked up): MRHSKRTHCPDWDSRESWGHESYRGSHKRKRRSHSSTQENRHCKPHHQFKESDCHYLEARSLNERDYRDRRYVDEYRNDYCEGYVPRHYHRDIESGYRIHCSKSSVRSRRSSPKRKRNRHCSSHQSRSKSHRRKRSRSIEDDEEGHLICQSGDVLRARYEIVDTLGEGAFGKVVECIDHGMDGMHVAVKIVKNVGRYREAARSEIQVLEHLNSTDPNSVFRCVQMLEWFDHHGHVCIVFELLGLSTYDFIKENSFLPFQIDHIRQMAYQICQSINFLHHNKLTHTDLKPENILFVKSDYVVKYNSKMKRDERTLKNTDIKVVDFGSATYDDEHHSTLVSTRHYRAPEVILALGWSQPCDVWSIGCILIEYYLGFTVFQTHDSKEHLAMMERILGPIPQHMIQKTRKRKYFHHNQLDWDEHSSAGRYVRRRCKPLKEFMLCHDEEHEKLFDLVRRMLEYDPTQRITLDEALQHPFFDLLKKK

Take `COc1ccc(-n2c(=O)c(C)nc3cnc(N4CCNCC4)nc32)cc1`: the Potency in [1] is > 11.4 µM (inactive); in test [3] it was 15.8 µM (active); in [6], > 9.22 µM (inactive); in test [7], > 46 µM (inactive). Further, the activity change, negative = inhibition in [2] is -6.88% (inactive); in test [4], -7.6% (inactive). Further, the activity, negative = inhibition in test [5] was 7.09% (inactive). The molecule was classed as inactive in test [8]. Moreover, the Potency entry in test [9] and in [10] was “inactive” in each case.
In the case of `COCCn1c(=O)c(-c2cc(F)cc(F)c2)nc2cnc(N3CCNCC3)nc21`, the Potency is > 11.4 µM (inactive) in test [1]; 6.31 µM (active) in test [3]; > 9.22 µM (inactive) in test [6]; > 46 µM (inactive) in test [7]; 1.26 µM (active) in [12]. The call in test [8] was inactive. Besides, the Potency result in test [11], in test [9] and in [10] was “inactive” each time.
In the case of `COc1ccc(CNc2ncnc3ccc(-c4cccc(C#N)c4)cc23)c(OC)c1`, the Potency is 3.16 µM (active) in test [3]; > 46 µM (inactive) in [6]; > 46 µM (inactive) in [7]; 1.58 µM (active) in test [13]; 28.2 µM (active) in test [17]. For the same molecule, the activity change, negative = inhibition in [4] was 16.5% (inactive); in [14] (at 57.5 µM (top of the series)) it was -0.414% (inactive). The activity, negative = inhibition in [5] is -11.5% (inactive). Also, the call in test [8] was inactive. For the same molecule, the Potency entry in [9], in [15] and in test [16] was “inactive” each time. The max response in test [14] (measured here: cell count channel max response) is -6.85%; in test [14] (measured here: lipid channel max response), -11.4%.
